# Source: the supplement of paper PMC8728848
# About 410 targets per protein were measured; listed, in parts, are those with the strongest signals and a random draw of the rest.
# Experiments:
# Test in all cases: glycan array binding signal (z-score within array); higher = stronger binding
# Settings in all cases: glycan notation: IUPAC condensed, linker removed
# Fuc(a1-2)Gal(b1-3)GalNAc = biological target: Fuc(a1-2)Gal(b1-3)GalNAc
# Summary of the method: (§1)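 Glycan array data were curated from 3228 arrays in the Consortium for Functional Glycomics database and kept only where the protein sequence was available. Glycan names were converted to IUPAC-condensed notation, and columns mapping to the same glycan were averaged. The binding signal is a within-array Z-score, averaged across arrays of the same protein sequence at different concentrations or buffers and across linkers. Negative Z-scores can be read as non-binding.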
# [1] = biological target: Fuc(a1-2)Gal(b1-4)GlcNAc(b1-6)GalNAc
# Summary of the method: as §1
# [2] = biological target: Fuc(a1-2)Gal(b1-4)[Fuc(a1-3)]GlcNAc(b1-3)GalNAc
# Summary of the method: as §1
# Fuc(a1-2)[Gal(a1-3)]Gal = biological target: Fuc(a1-2)[Gal(a1-3)]Gal
# Summary of the method: as §1
# [3] = biological target: Fuc(a1-2)[Gal(a1-3)]Gal(b1-3)GalNAc
# Summary of the method: as §1
# [4] = biological target: Fuc(a1-2)[Gal(a1-3)]Gal(b1-4)GlcNAc(b1-6)GalNAc
# Summary of the method: as §1
# [5] = biological target: Fuc(a1-2)[GalNAc(a1-3)]Gal(b1-3)GalNAc(a1-3)[Fuc(a1-2)]Gal(b1-4)GlcNAc
# Summary of the method: as §1
# [6] = biological target: Fuc(a1-2)[GalNAc(a1-3)]Gal(b1-4)Glc
# Summary of the method: as §1
# [7] = biological target: Fuc(a1-2)[GalNAc(a1-3)]Gal(b1-4)GlcNAc(b1-2)Man
# Summary of the method: as §1
# [8] = biological target: Fuc(a1-2)[GalNAc(a1-3)]Gal(b1-4)[Fuc(a1-3)]GlcNAc
# Summary of the method: as §1
# [9] = biological target: Fuc(a1-2)[GalNAc(a1-4)]Gal(b1-4)GlcNAc
# Summary of the method: as §1
# [10] = biological target: Fuc(a1-2)[GalNAc(b1-3)]Gal
# Summary of the method: as §1
# [11] = biological target: Fuc(a1-3)[Gal(b1-4)]GlcNAc(b1-2)Man(a1-6)[Gal(b1-4)GlcNAc(b1-2)Man(a1-3)]Man(b1-4)GlcNAc(b1-4)GlcNAc
# Summary of the method: as §1
# [12] = biological target: Gal(a1-3)Gal(b1-3)GlcNAc(b1-6)GalNAc
# Summary of the method: as §1
# [13] = biological target: Gal(a1-3)Gal(b1-3)[Fuc(a1-4)]GlcNAc(b1-2)Man(a1-3)[Gal(a1-3)Gal(b1-3)[Fuc(a1-4)]GlcNAc(b1-2)Man(a1-6)]Man(b1-4)GlcNAc(b1-4)GlcNAc
# Summary of the method: as §1
# [14] = biological target: Gal(a1-3)Gal(b1-4)GlcNAc(b1-2)Man(a1-3)[Gal(a1-3)Gal(b1-4)GlcNAc(b1-2)Man(a1-6)]Man(b1-4)GlcNAc(b1-4)GlcNAc
# Summary of the method: as §1
# [15] = biological target: Gal(a1-3)Gal(b1-4)GlcNAc(b1-6)GalNAc
# Summary of the method: as §1
# [16] = biological target: Gal(a1-4)Gal(b1-4)GlcNAc(b1-2)Man(a1-3)[Gal(a1-4)Gal(b1-4)GlcNAc(b1-2)Man(a1-6)]Man(b1-4)GlcNAc(b1-4)GlcNAc
# Summary of the method: as §1
# [17] = biological target: Gal(b1-3)GlcNAc(b1-6)GalNAc
# Summary of the method: as §1
# Gal(b1-4)GlcNAc = biological target: Gal(b1-4)GlcNAc
# Summary of the method: as §1
# [18] = biological target: Gal(b1-4)GlcNAc(b1-3)Gal(b1-4)Glc
# Summary of the method: as §1
# [19] = biological target: Gal(b1-4)GlcNAc(b1-3)Gal(b1-4)GlcNAc(b1-3)GalNAc
# Summary of the method: as §1
# [20] = biological target: Gal(b1-4)GlcNAc(b1-6)Gal(b1-4)GlcNAc(b1-6)GalNAc
# Summary of the method: as §1
# [21] = biological target: Gal(b1-4)GlcNAc(b1-6)GalNAc
# Summary of the method: as §1
# GalNAc(b1-3)Gal = biological target: GalNAc(b1-3)Gal
# Summary of the method: as §1
# [22] = biological target: GalNAc(b1-3)Gal(a1-6)Gal(b1-4)Glc
# Summary of the method: as §1
# [23] = biological target: GalNAc(b1-4)GlcNAc(b1-3)GalNAc(b1-4)GlcNAc
# Summary of the method: as §1
# [24] = biological target: GlcNAc(a1-4)Gal(b1-3)GlcNAc
# Summary of the method: as §1
# [25] = biological target: GlcNAc(b1-3)Gal(b1-4)GlcNAc(b1-3)Gal(b1-4)GlcNAc
# Summary of the method: as §1
# [26] = biological target: GlcNAc(b1-3)Gal(b1-4)GlcNAc(b1-3)GalNAc
# Summary of the method: as §1
# [27] = biological target: Man(a1-3)[Man(a1-6)]Man(b1-4)GlcNAc(b1-4)GlcNAc
# Summary of the method: as §1
# Man(b1-4)GlcNAc = biological target: Man(b1-4)GlcNAc
# Summary of the method: as §1
# [28] = biological target: Neu5Ac(a2-3)Gal(b1-3)GlcNAc(b1-3)GalNAc
# Summary of the method: as §1
# [29] = biological target: Neu5Ac(a2-3)Gal(b1-3)[GlcNAc(b1-6)]GalNAc
# Summary of the method: as §1
# Neu5Ac(a2-3)Gal(b1-4)Glc = biological target: Neu5Ac(a2-3)Gal(b1-4)Glc
# Summary of the method: as §1
# [30] = biological target: Neu5Ac(a2-3)Gal(b1-4)GlcNAc(b1-3)Gal(b1-3)GlcNAc
# Summary of the method: as §1
# [31] = biological target: Neu5Ac(a2-3)Gal(b1-4)GlcNAc(b1-6)GalNAc
# Summary of the method: as §1
# [32] = biological target: Neu5Ac(a2-3)Gal(b1-4)[Fuc(a1-3)]GlcNAc(b1-6)[Neu5Ac(a2-3)Gal(b1-3)]GalNAc
# Summary of the method: as §1
# [33] = biological target: Neu5Ac(a2-6)Gal(b1-3)GlcNAc(b1-3)[Gal(b1-4)GlcNAc(b1-6)]Gal(b1-4)Glc
# Summary of the method: as §1
# [34] = biological target: Neu5Ac(a2-6)Gal(b1-4)GlcNAc(b1-2)Man
# Summary of the method: as §1
# [35] = biological target: Neu5Ac(a2-8)Neu5Ac(a2-3)[GalNAc(b1-4)]Gal(b1-4)Glc
# Summary of the method: as §1
# [36] = biological target: Neu5Ac(b2-6)Gal(b1-4)GlcNAc
# Summary of the method: as §1
# [37] = biological target: Neu5Gc(a2-3)Gal(b1-3)GlcNAc
# Summary of the method: as §1
# [38] = biological target: Neu5Gc(a2-3)Gal(b1-4)GlcNAc
# Summary of the method: as §1
# [39] = biological target: Neu5Gc(a2-8)Neu5Ac(a2-3)Gal(b1-4)GlcNAc
# Summary of the method: as §1
binder,measurement,setting,value
MGL6A (Homo sapiens) (protein) MTRTYENFQYLENKVKVQGFKNGPLPLQSLLQRLCSGPCHLLLSLGLGLLLLVIICVVGFQNSKFQRDLVTLRTDFSNFTSNTVAEIQALTSQGSSLEETIASLKAEVEGFKQERQAVHSEMLLRVQQLVQDLKKLTCQVATLNNNGEEASTEGTCCPVNWVEHQDSCYWFSHSGMSWAEAEKYCQLKNAHLVVINSREEQNFVQKYLGSAYTWMGLSDPEGAWKWVDGTDYATGFQNWKPGQPDDWQGHGLGGGEDCAHFHPDGRWNDDVCQRPYHWVCEAGLGQTSQESH,glycan array binding signal (z-score),Fuc(a1-2)Gal(b1-3)GalNAc,-0.261
same,glycan array binding signal (z-score),[1],4.02
same,glycan array binding signal (z-score),[2],-0.238
same,glycan array binding signal (z-score),Fuc(a1-2)[Gal(a1-3)]Gal,-0.261
same,glycan array binding signal (z-score),[3],-0.249
same,glycan array binding signal (z-score),[4],-0.27
same,glycan array binding signal (z-score),[5],0.966
same,glycan array binding signal (z-score),[6],0.534
same,glycan array binding signal (z-score),[7],-0.017
same,glycan array binding signal (z-score),[8],-0.22
same,glycan array binding signal (z-score),[9],4.68
same,glycan array binding signal (z-score),[10],4.73
same,glycan array binding signal (z-score),[11],1.06
same,glycan array binding signal (z-score),[12],4.29
same,glycan array binding signal (z-score),[13],-0.221
same,glycan array binding signal (z-score),[14],-0.225
same,glycan array binding signal (z-score),[15],4.16
same,glycan array binding signal (z-score),[16],-0.244
same,glycan array binding signal (z-score),[17],3.91
same,glycan array binding signal (z-score),Gal(b1-4)GlcNAc,-0.075
same,glycan array binding signal (z-score),[18],-0.284
same,glycan array binding signal (z-score),[19],-0.303
same,glycan array binding signal (z-score),[20],-0.256
same,glycan array binding signal (z-score),[21],4.67
same,glycan array binding signal (z-score),GalNAc(b1-3)Gal,4.13
same,glycan array binding signal (z-score),[22],4.47
same,glycan array binding signal (z-score),[23],3.79
same,glycan array binding signal (z-score),[24],-0.306
same,glycan array binding signal (z-score),[25],0.5
same,glycan array binding signal (z-score),[26],-0.327
same,glycan array binding signal (z-score),[27],-0.224
same,glycan array binding signal (z-score),Man(b1-4)GlcNAc,-0.258
same,glycan array binding signal (z-score),[28],-0.273
same,glycan array binding signal (z-score),[29],-1.57
same,glycan array binding signal (z-score),Neu5Ac(a2-3)Gal(b1-4)Glc,-0.45
same,glycan array binding signal (z-score),[30],-0.277
same,glycan array binding signal (z-score),[31],3.89
same,glycan array binding signal (z-score),[32],-0.153
same,glycan array binding signal (z-score),[33],-0.259
same,glycan array binding signal (z-score),[34],-0.302
same,glycan array binding signal (z-score),[35],2.18
same,glycan array binding signal (z-score),[36],-0.277
same,glycan array binding signal (z-score),[37],-0.256
same,glycan array binding signal (z-score),[38],-0.228
same,glycan array binding signal (z-score),[39],-0.273
